Methyltransferases – Primary Screen for Target Class Profiling of Small Molecule Inhibitors of Methyltransferases | purified enzyme, MTase-Glo SAH luminescence; active compounds read low | calls only at 40 µM | actives 3.9% (n = 25,000); call rule not given here
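Each enzyme was assayed with SAM and its substrate. SAH formation detected by MTase-Glo luminescence; single-point 40 uM screen[…].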
* marks the source's active call; other numbers are inactive results; i = inactive; + = active, no number; ! = a repeat was not active. This is one part of a sample in which hits are shown more often than they occur. % is scaled to controls: 0 for no effect and ±100 for the full control effect.

SMILES	Methyltransferases
CCN1C(=O)c2c(C(=O)NCc3ccccc3F)ncn2CC1(C)C(=O)NC1CCCC1 (stereo unspecified)	i
CN(C)S(=O)(=O)N1C[C@@H](Oc2cccnc2)C[C@H]1C(=O)N1CCOCC1	i
CC(C)Oc1ccc(CNC(=O)Cn2ccc3cc(S(=O)(=O)N4CCCC4)ccc32)cc1	i
CN(C)CCC[C@]1(c2ccc(F)cc2)OCc2cc(C#N)ccc21	+
COc1ccc(N2C(=O)c3nc4ccccc4n3CC2(C)C(=O)NC2CCCCCC2)cc1 (stereo unspecified)	i
C=C1C(O)CC2C(C(=O)O)=COC(O[C@@H]3O[C@H](COC(=O)c4ccc(O)cc4)[C@@H](O)[C@H](O)[C@H]3O)C12 (stereo partly specified)	i
CCC(C)/C=C(C)/C=C/C1=CC2=C(Cl)C(=O)C(C)(OC(C)=O)C(=O)C2(O)C(OC)O1 (stereo unspecified)	i
COc1ccccc1CN1C(=O)c2cc3ccccc3n2CC1(C)C(=O)NC1CCCCCC1 (stereo unspecified)	i
CN1C(=O)c2cc(C(=O)NC3CCCC3)nn2CC1(C)C(=O)NCc1ccccc1 (stereo unspecified)	i
Cc1cc(=O)oc2c(C=O)c(O)ccc12	+
CCOc1cccc(NC(=O)c2ccc(N3CCCC3)c(C(F)(F)F)c2)c1	i
CC1(C)CC[C@]2(C(=O)O)CC[C@]3(C)C(=CCC4[C@@]5(C)C[C@@H](O)[C@H](O)C(CO)(CO)C5CC[C@]43C)C2[C@@H]1O (stereo partly specified)	+
Cn1cc(CN2CCOC[C@H]2c2ncc(C(C)(C)C)[nH]2)c2ccccc21	i
CC(C)NS(=O)(=O)c1ccc2[nH]c(=O)[nH]c2c1	i
CCc1ccc(CNC(=O)Cn2ccc3cc(S(=O)(=O)N4CCCC4)ccc32)cc1	i
Cc1cccc(N2CCN(CCCNC(=O)CCc3nnc4n(CC(C)C)c(=O)c5ccccc5n34)CC2C)c1 (stereo unspecified)	i
COCCOc1cc(C)c2c(c1C)C[C@H](C(C)C(=O)NCc1cccs1)CC2 (stereo partly specified)	i
Cc1cc(C)cc(NC(=O)Cn2nc3n(CCC(C)C)c(=O)c4ccc(C(=O)NC(C)C)cc4n3c2=O)c1	i
CC1=CC(=O)C(=C(C)C)CC2C1CCC2(C)O (stereo unspecified)	i
CC1=CC(=O)[C@H]2C(C)(C)CCC[C@]2(C)[C@@]1(O)CO	i
CN1C(=O)c2cc(C(=O)NCCCc3ccccc3)nn2CC1(C)C(=O)NCc1ccc(F)cc1 (stereo unspecified)	i
Nc1ncccc1CN1C[C@H]2CN(C(=O)C3CCC3)C[C@@]2(C(=O)O)C1	i
CCCn1c(=O)c2cc(F)ccc2n2c(SCc3ccccc3C)nnc12	i
CC1(C)SC2C(NC(=O)[C@H](NC(=O)N3CCNC3=O)c3ccccc3)C(=O)N2C1C(=O)O (stereo partly specified)	i
Cn1c2ccc(NC(=O)c3ccccc3)cc2c(=O)n2nc(C(=O)O)cc12	i
SMILES	Methyltransferases
Cc1cnc(Nc2ccc(CN3CCOCC3)cc2)nc1Nc1cccc(S(=O)(=O)NC(C)(C)C)c1	+
Cc1ccc(Cl)cc1N1C(=O)c2cc3occc3n2CC1(C)C(=O)NC1CCCCC1 (stereo unspecified)	i
CCCCNc1nc2c(S(=O)(=O)c3ccc(C(C)C)cc3)nnn2c2ccccc12	i
CC1(C(=O)NC2CCCCC2)Cn2c(ccc2-c2ccco2)C(=O)N1CCCN1CCOCC1 (stereo unspecified)	i
COc1cc2c(cc1-c1c(C)noc1C)ncc1[nH]c(=O)n(C(C)c3ccccn3)c12 (stereo unspecified)	+!
COc1cccc(-c2ccccc2NC(=O)C2CCN(Cc3ccccc3F)CC2)c1	i
CC1CCN(CCCNC(=O)CCc2nnc3n(Cc4ccc(F)cc4)c(=O)c4ccccc4n23)CC1	+
CC1(C)O[C@H]2CC(=O)OC[C@]23[C@H]2CC[C@@]4(C)[C@H](c5ccoc5)OC(=O)[C@H]5O[C@]54[C@]2(C)C(=O)C[C@@H]13	i
C=CC(=O)Nc1ccc(CN2C(=O)N(c3cc(OC)cc(OC)c3)Cc3cnc(Nc4ccc(N5CCN(C)CC5)cc4)nc32)cc1	+
O=C1CCC2(CCCN(c3ncccc3F)C2)CN1Cc1ccncc1 (stereo unspecified)	i
CC1CCC2C(C)(C)C(O)C(O)CC2(C)C12Cc1c(O)cc(CO)c(C=O)c1O2 (stereo unspecified)	i
CCOCCCNC(=O)c1cc2n(n1)CC(C)(C(=O)NC1CCCCCC1)N(C)C2=O (stereo unspecified)	i
CCOc1ccccc1CN1C(=O)c2cc3sccc3n2CC1(C)C(=O)NC1CCCCCCC1 (stereo unspecified)	i
COc1ccccc1CNS(=O)(=O)c1ccc2[nH]c(=O)[nH]c2c1	i
COc1ccc(CNC(=O)Cn2ccc3cc(S(=O)(=O)N4CCCC4)ccc32)c(OC)c1	i
Cn1ccnc1-c1cn(Cc2ccccc2Cn2cccn2)nn1	i
C=C1C(=O)OC2/C=C(\C)CC/C=C(\C)CC(OC(C)=O)C12 (stereo unspecified)	i
Cn1ncc2c(C(=O)NC3CCCCCC3)cc(C(C)(C)C)nc21	i
CC1(C(=O)NCc2ccccc2)Cn2nc(-c3ccccc3)cc2C(=O)N1Cc1ccco1 (stereo unspecified)	i
COc1cc(/C=C/c2cn(-c3ccc(C(=O)O)cc3)nc2/C=C/c2ccc(O)c(OC)c2)ccc1O	+
CC(C)CNC(=O)c1ccc2c(=O)n(CC(C)C)c3nn(CC(=O)Nc4cccc(F)c4)c(=O)n3c2c1	i
CCOc1cccc(-c2nc(C(=O)Nc3ccc(F)cc3)cs2)c1	i
C=C1CC[C@@H]2[C@](C)(CO)[C@H](O)CC[C@@]2(C)[C@@H]1CC(O)C1=CCOC1=O (stereo partly specified)	i
C=C1C(=O)O[C@@H]2C3=C(C)CCC[C@]3(C)CC[C@@]12O	+
CC(C)Cn1c(=O)c2ccc(C(=O)NC(C)C)cc2n2c(=O)[nH]nc12	i
SMILES	Methyltransferases
CC(C)Cn1c(=O)c2ccc(C(=O)NC(C)C)cc2n2c(=O)n(CC(=O)NC3CCCC3)nc12	i
COc1ccc(-c2nn(-c3ccccc3C)cc2CN2CCCN(C)CC2)cc1F	i
COC(=O)c1ncn2c1C(=O)N(c1ccc3c(c1)OCO3)C(C)(C(=O)NCCCOC(C)C)C2 (stereo unspecified)	i
Cc1cc2[nH]c(=O)[nH]c2cc1S(=O)(=O)N1CCN(c2cccc(Cl)c2)CC1	i
N#C/C(=C\c1ccc(O)c(O)c1)C(=O)Nc1ccccc1	i
CC(C)CCNC(=O)CCc1nnc2n(Cc3ccc(F)cc3)c(=O)c3ccccc3n12	i
C/C=C(/C)C(=O)O[C@H]1C=C(C)C[C@H](OC(=O)c2ccc(O)cc2)C2[C@](O)(C(C)C)CC[C@@]21C (stereo partly specified)	i
O=C(O)c1ccc(CC2CCN(Cc3ccccn3)C2)cc1 (stereo unspecified)	i
O=C(Cn1ccc2cc(S(=O)(=O)N3CCCCC3)ccc21)NCCc1ccc(Cl)cc1	i
O=C(Cn1c(=O)oc2cc(S(=O)(=O)N3CCCC3)ccc21)NCCc1ccc(Cl)cc1	i

Compound activity from PubChem BioAssay.
